Reference: PubChem BioAssay
Activity calls are given as the source filed them.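 The calls were made as follows, unless noted: active = fluorescence slope after compound addition differing from the mean of all screened samples at 99.7% confidence, in either direction; inactive = the rest.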

How the values were obtained:
[1] = inhibitors of TNFa-induced NFkB p65 translocation, primary screen, imaging, HUVEC, MLSMR starter and 10KST1 sets (AID 438;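 active = inhibition above 20% together with a positive visual image hit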;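 also: compound added about 3h40 before a 20 min TNFalpha stimulation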;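 as to inhibition: signal is the nuclear over cytoplasmic p65 intensity ratio per well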); settings: HUVEC TNFa-induced p65 nuclear translocation; cell count: measured here: nuclei count (cytotoxicity indicator), at 2.08 µM; inhibition: at 2 µM, stronger effect = higher value, 0% TNFa-plus-vehicle, 100% no-TNFa wells
[2] = inhibitors of mutant huntingtin aggregation, primary screen, imaging, exon1htt(103Q)mCFP cells, high-content imaging (AID 483;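 active = visual image review flags a hit and inhibition of aggregation exceeds 20%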;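 also: compound exposure lasted 3 days before fixation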;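 as to nuclei count: percent of the per-plate median nuclei count of sample wells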); settings: exon1htt(103Q)mCFP cell line, aggregate imaging, at 2 µM; inhibition of aggregation: stronger effect = higher value; nuclei count: measured here: cell count, toxicity
[3] = inhibitors of E-selectin induction by TNFa, primary screen, imaging, HUVEC, immunofluorescence, MLSMR starter and 10KST1 sets (AID 487;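 active = visually confirmed hit in the image check and inhibition above 20%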;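 as to inhibition: signal is fraction of cell area covered by stained E-selectin grains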;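 as to nuclei count: 100% = median nuclei count of all wells on the same plate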); settings: HUVEC TNFalpha-induced E-selectin immunofluorescence imaging, at 2 µM; inhibition: stronger effect = higher value; nuclei count: measured here: cell number, toxicity
[4] = molecular target: Voltage-gated potassium channel subunit beta-2 (Rattus norvegicus) (UniProt P62483); test: KvBeta enzyme negative modulators, primary screen, biochemical, NADPH fluorescence (AID 622;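 active = fluorescence slope higher than the sample average by over 3 SD, cut at about -0.22 in these data, passing the limit was not always enough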;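 also: slope of raw intensity against log time taken from 70 to 1610 s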); settings: recombinant KvBeta, 4-cyanobenzaldehyde reduction, at 10 µM, stronger effect = higher value
Sequence of Voltage-gated potassium channel subunit beta-2 (Rattus norvegicus) (P62483 whole entry, looked up): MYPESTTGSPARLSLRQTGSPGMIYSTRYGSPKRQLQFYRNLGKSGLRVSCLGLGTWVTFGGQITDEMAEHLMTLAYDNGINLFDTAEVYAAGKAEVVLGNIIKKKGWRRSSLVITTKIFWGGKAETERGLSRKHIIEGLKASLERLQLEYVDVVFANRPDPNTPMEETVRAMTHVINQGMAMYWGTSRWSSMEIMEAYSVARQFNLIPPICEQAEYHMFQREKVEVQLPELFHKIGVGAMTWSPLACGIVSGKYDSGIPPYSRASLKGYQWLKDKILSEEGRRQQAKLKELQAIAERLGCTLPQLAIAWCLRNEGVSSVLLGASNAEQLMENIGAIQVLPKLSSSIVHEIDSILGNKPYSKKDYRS

[5] = molecular target: Voltage-gated potassium channel subunit beta-2 (Rattus norvegicus) (UniProt P62483); test: KvBeta positive modulators, primary screen, biochemical, NADPH fluorescence (AID 623;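 active = NADPH fluorescence slope more negative than the mean of all samples by about 3 SD, 99.7% confidence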;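 also: fluorescence intensity change per second fitted from 20 to 320 s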); settings: Recombinant KvBeta, NADPH fluorescence decrease slope, 10 min; at 10 µM; stronger effect = lower value
[6] = molecular target: Alpha-2C adrenergic receptor (Homo sapiens) (UniProt P18825); test: modulators of alpha2C/GIRK thallium flux, primary screen, cell-based, HEK293 alpha2C/GIRK1/2 (AID 624); settings: thallium flux BTC fluorescence, at 10 µM, actives lie on both sides;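 also: slope of fluorescence ratio to pre-addition baseline per second over 15 to 24 s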
Sequence of Alpha-2C adrenergic receptor (Homo sapiens) (P18825 whole entry, looked up): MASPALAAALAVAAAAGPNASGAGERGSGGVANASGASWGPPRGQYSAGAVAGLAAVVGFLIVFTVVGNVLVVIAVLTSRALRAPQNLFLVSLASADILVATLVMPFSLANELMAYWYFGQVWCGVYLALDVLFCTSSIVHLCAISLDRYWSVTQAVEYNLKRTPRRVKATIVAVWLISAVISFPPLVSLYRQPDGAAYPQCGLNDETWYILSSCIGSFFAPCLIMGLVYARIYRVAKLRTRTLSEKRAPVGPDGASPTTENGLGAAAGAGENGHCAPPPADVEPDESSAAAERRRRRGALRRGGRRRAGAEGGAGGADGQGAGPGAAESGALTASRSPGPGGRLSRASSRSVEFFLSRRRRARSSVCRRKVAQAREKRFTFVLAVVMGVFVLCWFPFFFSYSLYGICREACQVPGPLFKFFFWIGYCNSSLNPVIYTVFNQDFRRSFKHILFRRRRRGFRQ

[7] = inhibitors of Sendai virus-induced IRF3 signaling, primary screen, TLR/RLR signaling modifier project, cell-based, Sendai virus stimulus, luciferase, 10K MLSCN set (AID 602276;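 active = inhibition at or above 50% at 10 µM; inactive = inhibition below 50%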;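 also: firefly luciferase from ISG56 promoter only with Renilla not read in this screen; 0% = Sendai virus plus DMSO and 100% = medium plus DMSO without virus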); settings: HEK293 RL24 IRF3 luciferase reporter, at 10 µM, stronger effect = higher value
[8] = inhibitors of poly I:C-induced TLR3 signaling, primary screen, cell-based, poly I:C stimulus, luciferase, 10K MLSCN set (AID 602277;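 active = inhibition of the reporter signal at or above 50%; inactive = inhibition below 50%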); settings: HEK293-TLR3 RL24 IRF3 luciferase reporter, at 10 µM, stronger effect = higher value

Compound | cell count [1] | inhibition [1] | inhibition of aggregation [2] | nuclei count [2] [%] | inhibition [3] | nuclei count [3] [%] | fluorescence slope [4] | NADPH fluorescence slope [5] | slope [6] | inhibition [7] | inhibition [8]
CC(=O)NCC(=O)N(Cc1ccco1)C1(C(=O)NC2CCCCC2)CCCCC1 | 571 | 5.7% (inactive) | 19.5% (inactive) | 132 | -9.3% (inactive) | 128 | -0.538 (inactive) | -4.2e-05 (inactive) | 0.00597 (inactive) | 9.16% (inactive) | 19.2% (inactive)
O=S(=O)(NCc1ccccc1)c1ccc2c(c1)OCCO2 | 454 | -10.7% (inactive) | -10.8% (inactive) | 100 | -117% (inactive) | 121 | -0.599 (inactive) | -3.9e-05 (inactive) | 0.00569 (inactive) | -0.346% (inactive) | -1.95% (inactive)
Clc1ccc2nc(N3CCCCC3)[nH]c2c1 | 706 | 5.6% (inactive) | 11.3% (inactive) | 98.7 | -82.5% (inactive) | 102 | -0.446 (inactive) | -6.8e-05 (inactive) | 0.00544 (inactive) | -26% (inactive) | -98.5% (inactive)
c1ccc(CC2CCN(c3nc4ccccc4n4nnnc34)CC2)cc1 | 373 | -13.8% (inactive) | -7.8% (inactive) | 102 | -63.7% (inactive) | 114 | -0.312 (inactive) | -3.7e-05 (inactive) | 0.00583 (inactive) | 7.26% (inactive) | 13.6% (inactive)
CCN(CC)CCCNS(=O)(=O)c1ccc(OC)cc1 | 460 | 0.5% (inactive) | -18% (inactive) | 110 | -61.5% (inactive) | 134 | -0.429 (inactive) | -0.000105 (inactive) | 0.00623 (inactive) | 13.6% (inactive) | 27.9% (inactive)
O=C1CCCc2c1cc(C(=O)NCCCN1CCOCC1)c(=O)n2-c1ccc(Cl)cc1 | 568 | 2.5% (inactive) | 0.1% (inactive) | 99.5 | -2.6% (inactive) | 122 | -0.546 (inactive) | -4e-05 (inactive) | 0.00614 (inactive) | 10.7% (inactive) | 45.8% (inactive)
CN(C)C(=O)Cn1c(SCC(=O)NC2CCCCC2)nc2ccccc21 | 685 | -3.1% (inactive) | -19.2% (inactive) | 112 | -68.3% (inactive) | 146 | -0.41 (inactive) | 6.1e-06 (inactive) | 0.00698 (inactive) | 5.56% (inactive) | 31.7% (inactive)
Cc1ccc(Cn2c(CN3CCOCC3)nc3c2c(=O)n(C)c(=O)n3C)cc1 | 332 | 19.7% (inactive) | 16.7% (inactive) | 104 | -3.6% (inactive) | 104 | -0.48 (inactive) | -4.2e-05 (inactive) | 0.00599 (inactive) | 2.2% (inactive) | 26.6% (inactive)
Cn1cccc1Cc1nnc(SCC(=O)Nc2ccccc2F)n1-c1ccc(F)cc1 | 878 | -2.3% (inactive) | -8.8% (inactive) | 108 | -44.3% (inactive) | 113 | -0.561 (inactive) | -8.8e-05 (inactive) | 0.00608 (inactive) | 5.41% (inactive) | 24.9% (inactive)
COC(=O)[C@H](C)NC(=O)Nc1cc(OC)ccc1OC | 572 | -15.2% (inactive) | -17.4% (inactive) | 114 | -11% (inactive) | 103 | -0.586 (inactive) | 1.8e-05 (inactive) | 0.00542 (inactive) | -3.29% (inactive) | -52% (inactive)
CCOC(=O)c1c(C)[nH]c(C)c1C(=O)COC(=O)CNC(=O)c1ccc(OCC)cc1 | 708 | -2.2% (inactive) | 5.2% (inactive) | 63.7 | -19.4% (inactive) | 104 | -0.456 (inactive) | 2.3e-05 (inactive) | 0.00496 (inactive) | 14.3% (inactive) | 28.6% (inactive)
CC(=O)N1CCN(c2ccc(S(=O)(=O)N3CCCCC3)cn2)CC1 | 719 | 0.8% (inactive) | 4.2% (inactive) | 101 | -6.8% (inactive) | 132 | -0.591 (inactive) | 1.1e-05 (inactive) | 0.00522 (inactive) | 6.79% (inactive) | 8.53% (inactive)
Cc1ccc(C(C)C)c(OCCn2c(=O)oc3ccccc32)c1 | 540 | -5.9% (inactive) | 0.7% (inactive) | 89.4 | -32.5% (inactive) | 77.7 | -0.416 (inactive) | 2.5e-05 (inactive) | 0.00298 (inactive) | -13.6% (inactive) | -27.2% (inactive)
CC1Cc2nc(SCC(=O)Nc3ccccc3F)n(C)c(=O)c2S1 (stereo not drawn) | 385 | 4.4% (inactive) | -9.2% (inactive) | 98.4 | -15% (inactive) | 113 | -0.505 (inactive) | -2.1e-05 (inactive) | 0.00529 (inactive) | 10.7% (inactive) | 3.28% (inactive)
COc1ccccc1-n1c(-c2cccnc2)n[nH]c1=S | 204 | -4.8% (inactive) | 17.2% (inactive) | 77 | -123% (inactive) | 107 | -0.598 (inactive) | -4.1e-06 (inactive) | 0.0043 (inactive) | -0.823% (inactive) | -12.6% (inactive)
Fc1cccc(Nc2cc(-n3cccn3)ncn2)c1 | 553 | -8.3% (inactive) | -0.2% (inactive) | 89.5 | -65.9% (inactive) | 109 | -0.509 (inactive) | -7.2e-05 (inactive) | 0.00508 (inactive) | -32.7% (inactive) | -66.1% (inactive)
COc1ccc(C)cc1-n1c(N)c(C#N)c(C#N)c1-c1ccc(OC)c(OC)c1OC | 676 | -3.9% (inactive) | 16.9% (inactive) | 86 | -9.7% (inactive) | 105 | -0.537 (inactive) | 2.9e-05 (inactive) | 0.00611 (inactive) | 12% (inactive) | 32.6% (inactive)
CCOC(=O)Cc1nnc2c(Nc3ccccc3F)nc3nonc3n12 | 631 | -9.1% (inactive) | -25.8% (inactive) | 119 | -38.4% (inactive) | 142 | -0.582 (inactive) | -7e-06 (inactive) | 0.00616 (inactive) | 7.74% (inactive) | -15.3% (inactive)
Cc1nnc(C)c2c(C)n(Cc3ccc4c(c3)OCO4)c(C)c12 | 679 | 6.2% (inactive) | 4.3% (inactive) | 74.3 | -8.3% (inactive) | 95.8 | -0.517 (inactive) | 4.5e-06 (inactive) | 0.0037 (inactive) | -9.5% (inactive) | -7.65% (inactive)
Cn1c(=O)[nH]c(=O)c2c1nc(CN1CCN(c3cccc(Cl)c3)CC1)n2CCc1ccccc1 | 683 | -9.7% (inactive) | 6.6% (inactive) | 107 | -90.8% (inactive) | 87.9 | -0.587 (inactive) | 8.1e-06 (inactive) | 0.00654 (inactive) | -13.9% (inactive) | -0.338% (inactive)
CCCCC(=O)Nc1ccc(NC(=O)C2CC2)nc1 | 558 | 19.2% (inactive) | 16% (inactive) | 67.6 | 22.7% (inactive) | 94.2 | -0.474 (inactive) | -6e-05 (inactive) | 0.00505 (inactive) | 3.06% (inactive) | -2.76% (inactive)
Cc1cc(C)cc(N(CC(=O)NC2CCC(C)CC2)S(=O)(=O)c2c(C)noc2C)c1 (stereo not drawn) | 753 | -6.3% (inactive) | 12.1% (inactive) | 114 | -27.2% (inactive) | 115 | -0.622 (inactive) | -3e-05 (inactive) | 0.00687 (inactive) | 7.51% (inactive) | 32.5% (inactive)
Oc1ccccc1-c1cc(C(F)(F)C(F)F)[nH]n1 | 337 | -1% (inactive) | 1.9% (inactive) | 105 | 46.4% (inactive) | 106 | -0.332 (inactive) | -2e-05 (inactive) | 0.00606 (inactive) | -13.1% (inactive) | -54.6% (inactive)
COC(=O)C1=C(C)NC2=C(C(=O)CCC2)C1c1coc2ccccc2c1=O (stereo not drawn) | 322 | -2.1% (inactive) | 14.4% (inactive) | 98.3 | -47.5% (inactive) | 111 | -0.244 (inactive) | 7.1e-06 (inactive) | 0.00668 (inactive) | 16.4% (inactive) | 48.4% (inactive)
C=CCNC(=O)CN(c1cccc(Br)c1)S(C)(=O)=O | 322 | -0.5% (inactive) | 13.9% (inactive) | 95.4 | 21.4% (inactive) | 115 | -0.509 (inactive) | 2.5e-05 (inactive) | 0.00557 (inactive) | 8.3% (inactive) | 14.4% (inactive)
CC1CN(c2nc3ccccc3nc2C(C#N)C(=O)NCc2ccc3c(c2)OCO3)CC(C)O1 (stereo not drawn) | 340 | 4.7% (inactive) | 11.1% (inactive) | 83.9 | -24.9% (inactive) | 81.7 | -0.347 (inactive) | -5.3e-05 (inactive) | 0.00757 (inactive) | 18.7% (inactive) | 14.5% (inactive)
CC(CN(C)Cc1ccccc1)OC(=O)c1ccc2c(c1)OCCO2 (stereo not drawn) | 596 | 0% (inactive) | -0.4% (inactive) | 126 | -40.2% (inactive) | 109 | -0.48 (inactive) | -5.1e-05 (inactive) | 0.00539 (inactive) | 8.96% (inactive) | 8.88% (inactive)
Cc1ccc(S(=O)(=O)N2CCN(S(C)(=O)=O)C2c2ccccc2)cc1 (stereo not drawn) | 464 | 0% (inactive) | 10.2% (inactive) | 93.5 | 11.6% (inactive) | 114 | -0.372 (inactive) | -4.8e-05 (inactive) | 0.00576 (inactive) | 8.09% (inactive) | 26.1% (inactive)
